The results in this text go back to PubChem BioAssay (NCI).

Where “and” joins values, the source holds several entries; their conditions need not be identical. Identical values can stand only once. The panel holds about 83,000 compounds, 20% with a hit somewhere; the sample as a whole holds those more often.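 Single-dose data. Exposure time 48 hours. Values below 10 considered active.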 Calls of active or inactive are those of the source.

The first experiment has as its system HCT-15 colon. As to the kind of experiment: NCI-60 one-dose screen, 48 h (100 = growth as untreated, 0 = no growth, -100 = all killed). The settings on record: 10 µM.
`O=C1C=Cc2ccccc2C1=O`: the growth was 46.9% (inactive).

Regarding `COC1CC2C=C(C)/C=C/C=C/C(=O)NC(c3ccccc3)C/C=C/CCC(O)CC(=O)C2=C1O` (stereo not given), the growth was -85.2% (active).

For the compound `Cc1ccc(NC(=O)CBr)cc1`, the growth is 96.6% (inactive).

Consider `Cc1ccc(C(=O)C2C(c3ccccc3)N2C2CCCCC2)cc1` (stereo not given), for which the growth was 99.3% (inactive) and 89.8% (inactive).

Consider `COc1cc(/C=C/[N+](=O)[O-])cc(OC)c1OC`, for which the growth is -9.12% (active).

With `O=C(CBr)Nc1ccc(Cl)cc1`, the growth was 17.6% (inactive).

On to `CC(C)c1cc([N+](=O)[O-])cc([N+](=O)[O-])c1O`, for which the growth is 108% (inactive).

On to `COc1ccccc1/C=C/[N+](=O)[O-]`, for which the growth is 42.3% (inactive).

Take `O=C(CCl)Nc1ccc(Cl)cc1`: the growth is 37.2% (inactive).

On to `Cc1cc(C)c(C[N+](C)(C)C)c(C)c1C`, for which the growth is 7.64% (active).

On to `C[C@]12CC[C@H]3[C@@H](CCC4=CC(=O)CC[C@@H]43)[C@@H]1CC[C@@H]2OC(=O)N(CCCl)N=O`, for which the growth was 66.8% (inactive).

In the case of `NNc1ccccc1`, the growth was 82.3% (inactive).

Regarding `COc1ccc(/C=C(\C)[N+](=O)[O-])cc1OC`, the growth was 0.0541% (active).

For `C[CH2][Hg][S]c1ccccc1C(=O)O`, the growth was -84.7% (active).

For the compound `NC(=O)c1cc([N+](=O)[O-])c(Cl)c([N+](=O)[O-])c1Cl`, the growth is -63.9% (active).

On to `O=S(=O)(F)c1ccc(Cl)cc1`, for which the growth is 98% (inactive).

As for `O=[N+]([O-])/C=C/c1ccc(Cl)cc1[N+](=O)[O-]`, the growth is -37.1% (active).

Regarding `COc1cc([N+](=O)[O-])c2ncccc2c1[N+](=O)[O-]`, the growth is 68.9% (inactive).

`Oc1c(I)cc(I)cc1I`: the growth is 108% (inactive).

`O=[N+]([O-])/C=C\c1ccc2c(c1)OCO2`: the growth was 78.4% (inactive).

As to `O=[N+]([O-])c1ccc(Br)c([N+](=O)[O-])c1`, the growth is 36.6% (inactive).

Regarding `COc1cc(/C=C/[N+](=O)[O-])cc(Br)c1OC`, the growth was 7.99% (active).

In the case of `COc1cc(/C=C\[N+](=O)[O-])ccc1O`, the growth is -12% (active) and 75.9% (inactive).

Regarding `Cc1cc(C(C)(C)c2ccc(O)c(C)c2)ccc1O`, the growth was 93.9% (inactive).

With `COC12c3c(C)cc(O)c4c(=O)occ(c34)C(=O)C1C13COC(=O)c4c(O)cc(C)c(c41)C(=O)C2C3OC(C)=O` (stereo not given), the growth is 100% (inactive).

The subject of a further experiment is HT29 colon. The experiment is described as above. Conditions: 10 µM.
Regarding `O=C1C=Cc2ccccc2C1=O`, the growth was 112% (inactive).

Regarding `COC1CC2C=C(C)/C=C/C=C/C(=O)NC(c3ccccc3)C/C=C/CCC(O)CC(=O)C2=C1O` (stereo not given), the growth is -83.7% (active).

As for `Cc1ccc(NC(=O)CBr)cc1`, the growth was 115% (inactive).

As for `Cc1ccc(C(=O)C2C(c3ccccc3)N2C2CCCCC2)cc1` (stereo not given), the growth is 111% (inactive) and 84.9% (inactive).

With `COc1cc(/C=C/[N+](=O)[O-])cc(OC)c1OC`, the growth was -27.1% (active).

As for `O=C(CBr)Nc1ccc(Cl)cc1`, the growth was 4.44% (active).

Take `CC(C)c1cc([N+](=O)[O-])cc([N+](=O)[O-])c1O`: the growth was 103% (inactive).

Take `COc1ccccc1/C=C/[N+](=O)[O-]`: the growth is 39.5% (inactive).

Turning to `O=C(CCl)Nc1ccc(Cl)cc1`, the growth is 41.2% (inactive).

For `Cc1cc(C)c(C[N+](C)(C)C)c(C)c1C`, the growth was 3.52% (active).

For the compound `C[C@]12CC[C@H]3[C@@H](CCC4=CC(=O)CC[C@@H]43)[C@@H]1CC[C@@H]2OC(=O)N(CCCl)N=O`, the growth is 59% (inactive).

In the case of `NNc1ccccc1`, the growth was 96.9% (inactive).

Regarding `COc1ccc(/C=C(\C)[N+](=O)[O-])cc1OC`, the growth was -67% (active).

Regarding `C[CH2][Hg][S]c1ccccc1C(=O)O`, the growth was -59% (active).

With `NC(=O)c1cc([N+](=O)[O-])c(Cl)c([N+](=O)[O-])c1Cl`, the growth was -88.4% (active).

As for `O=S(=O)(F)c1ccc(Cl)cc1`, the growth is 106% (inactive).

On to `O=[N+]([O-])/C=C/c1ccc(Cl)cc1[N+](=O)[O-]`, for which the growth is -91.6% (active).

For the compound `Oc1c(I)cc(I)cc1I`, the growth is 107% (inactive).

For `O=[N+]([O-])/C=C\c1ccc2c(c1)OCO2`, the growth was 58.2% (inactive).

As for `O=[N+]([O-])c1ccc(Br)c([N+](=O)[O-])c1`, the growth was 75.4% (inactive).

With `O=[N+]([O-])c1ccc(N(CCO)CCO)c2c1no[n+]2[O-]`, the growth is -78.6% (active).

`COc1cc(/C=C\[N+](=O)[O-])ccc1O`: the growth was 32.3% (inactive) and 90.3% (inactive).

As to `COC12c3c(C)cc(O)c4c(=O)occ(c34)C(=O)C1C13COC(=O)c4c(O)cc(C)c(c41)C(=O)C2C3OC(C)=O` (stereo not given), the growth is 105% (inactive).

A further experiment relates to SNB-75 CNS. The description is as above. The settings on record: 10 µM.
Turning to `COC1CC2C=C(C)/C=C/C=C/C(=O)NC(c3ccccc3)C/C=C/CCC(O)CC(=O)C2=C1O` (stereo not given), the growth was -89.9% (active).

Take `Cc1ccc(NC(=O)CBr)cc1`: the growth is 97.1% (inactive).

Take `Cc1ccc(C(=O)C2C(c3ccccc3)N2C2CCCCC2)cc1` (stereo not given): the growth is 97.5% (inactive) and 88.8% (inactive).

With `COc1cc(/C=C/[N+](=O)[O-])cc(OC)c1OC`, the growth is 18.9% (inactive).

Consider `O=C(CBr)Nc1ccc(Cl)cc1`, for which the growth is 102% (inactive).

Turning to `COc1ccccc1/C=C/[N+](=O)[O-]`, the growth was 69.4% (inactive).

Turning to `O=C(CCl)Nc1ccc(Cl)cc1`, the growth was 62.4% (inactive).

Regarding `Cc1cc(C)c(C[N+](C)(C)C)c(C)c1C`, the growth was 8.87% (active).

With `C[C@]12CC[C@H]3[C@@H](CCC4=CC(=O)CC[C@@H]43)[C@@H]1CC[C@@H]2OC(=O)N(CCCl)N=O`, the growth is 50.1% (inactive).

As for `NNc1ccccc1`, the growth was 93.2% (inactive).

As to `COc1ccc(/C=C(\C)[N+](=O)[O-])cc1OC`, the growth was 56.5% (inactive).

Consider `C[CH2][Hg][S]c1ccccc1C(=O)O`, for which the growth was -43.7% (active).

For `NC(=O)c1cc([N+](=O)[O-])c(Cl)c([N+](=O)[O-])c1Cl`, the growth was 65.1% (inactive).

Regarding `O=S(=O)(F)c1ccc(Cl)cc1`, the growth was 92.9% (inactive).

`O=[N+]([O-])/C=C/c1ccc(Cl)cc1[N+](=O)[O-]`: the growth was 55.4% (inactive).

With `COc1cc([N+](=O)[O-])c2ncccc2c1[N+](=O)[O-]`, the growth was 61.3% (inactive).

On to `Oc1c(I)cc(I)cc1I`, for which the growth is 87.9% (inactive).

As for `O=[N+]([O-])c1ccc(N(CCO)CCO)c2c1no[n+]2[O-]`, the growth is -39.3% (active).

In the case of `COc1cc(/C=C/[N+](=O)[O-])cc(Br)c1OC`, the growth was 19.5% (inactive).

In the case of `COc1cc(/C=C\[N+](=O)[O-])ccc1O`, the growth was 93.6% (inactive) and 96.7% (inactive).

`Cc1cc(C(C)(C)c2ccc(O)c(C)c2)ccc1O`: the growth is 73.7% (inactive).

Consider `COC12c3c(C)cc(O)c4c(=O)occ(c34)C(=O)C1C13COC(=O)c4c(O)cc(C)c(c41)C(=O)C2C3OC(C)=O` (stereo not given), for which the growth is 89.6% (inactive).
